What was measured:
Assay in all cases: PBM binding z-score (relative to random genomic background probes); higher = stronger binding; sequences stand for … in GC…GCGATTGACAGCGTAGAATGAAGG
[1] = test system: FXR:RXRa (NR concentration 270 nM, RXRa partner concentration 90 nM)
Method in brief: (§1)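 Custom Agilent 4×180K protein-binding microarrays carried double-stranded probes, each with a 34-nt variable region. These regions held direct-repeat seeds, single-nucleotide variants, half-site ablations and random human genomic background sequences. Ligand-free nuclear receptor dimers were incubated on the arrays for 1 h, antibodies against each partner (one per run) detected binding, and scanned fluorescence was regression-normalized. Binding z-scores take the random background probes as reference.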

[2] = test system: LXRa:RXRa (NR concentration 270 nM, RXRa partner concentration 90 nM)
Method in brief: as §1

[3] = test system: LXRa homodimer (NR concentration 270 nM)
Method in brief: as §1

[4] = test system: LXRb:RXRa (NR concentration 270 nM, RXRa partner concentration 90 nM)
Method in brief: as §1

[5] = test system: LXRb homodimer (NR concentration 270 nM)
Method in brief: as §1

[6] = test system: PPARa:RXRa (NR concentration 270 nM, RXRa partner concentration 90 nM)
Method in brief: as §1

[7] = test system: PPARg:RXRa (NR concentration 180 nM, RXRa partner concentration 90 nM)
Method in brief: as §1

[8] = test system: PPARg:RXRa 270nM:90nM, anti-RXR (NR concentration 270 nM, RXRa partner concentration 90 nM)
Method in brief: as §1

[9] = test system: PPARg:RXRa 30nM:10nM, anti-RXR (NR concentration 30 nM, RXRa partner concentration 10 nM)
Method in brief: as §1

[10] = test system: PPARg:RXRa 90nM:30nM, anti-RXR (NR concentration 90 nM, RXRa partner concentration 30 nM)
Method in brief: as §1

[11] = test system: PPARg:RXRa DBDmut IVT, anti-RXR (DBD mutation: RXRa K156A/R161A, NR concentration 270 nM, RXRa partner concentration 90 nM)
Method in brief: as §1

[12] = test system: PPARg:RXRa IVT, anti-PPARg (NR concentration 270 nM, RXRa partner concentration 90 nM)
Method in brief: as §1

[13] = test system: PPARg DBDmut:RXRa IVT, anti-PPARg (DBD mutation: PPARg1 K132A/R137A, NR concentration 270 nM, RXRa partner concentration 90 nM)
Method in brief: as §1

[14] = test system: PPARg DBDmut IVT, anti-PPARg (DBD mutation: PPARg1 K132A/R137A, NR concentration 270 nM)
Method in brief: as §1

[15] = test system: PPARg homodimer (NR concentration 180 nM)
Method in brief: as §1

[16] = test system: PXR:RXRa (NR concentration 270 nM, RXRa partner concentration 90 nM)
Method in brief: as §1

[17] = test system: PXR homodimer (NR concentration 270 nM)
Method in brief: as §1

[18] = test system: RARa:RXR (NR concentration 270 nM, RXRa partner concentration 90 nM)
Method in brief: as §1

[19] = test system: RARa homodimer (NR concentration 270 nM)
Method in brief: as §1

[20] = test system: RARb:RXRa (NR concentration 270 nM, RXRa partner concentration 90 nM)
Method in brief: as §1

Sequence | PBM binding z-score [1] | PBM binding z-score [2] | PBM binding z-score [3] | PBM binding z-score [4] | PBM binding z-score [5] | PBM binding z-score [6] | PBM binding z-score [7] | PBM binding z-score [8] | PBM binding z-score [9] | PBM binding z-score [10] | PBM binding z-score [11] | PBM binding z-score [12] | PBM binding z-score [13] | PBM binding z-score [14] | PBM binding z-score [15] | PBM binding z-score [16] | PBM binding z-score [17] | PBM binding z-score [18] | PBM binding z-score [19] | PBM binding z-score [20]
TCTAGTAGATCAATAGAGGTTAAGAAAGTGCGCT | 0.905 | 3.79 | 0.28 | 1.96 | -0.599 | 1.98 | 0.362 | 1.7 | 2.76 | 2.4 | 1.7 | 0.843 | -0.106 | 0.138 | 0.0842 | 3.18 | 0.411 | 1.81 | 0.23 | 0.908
CCTAGCAGGCCAATCTGGGTCACTTAAGGCTTGA | 0.716 | 1.48 | -0.236 | 0.733 | -0.723 | 2.96 | 1.68 | 2.03 | -0.218 | 1.33 | 4.27 | 5.04 | 0.275 | -0.588 | 1.03 | 1.16 | -0.589 | 1.62 | -0.727 | 1.55
AATACAGGGTCATTGTAGGCCAGAGTACGCACAG | 7.11 | 6.93 | 3.2 | 5.09 | 1.47 | 5.93 | 6.15 | 5.54 | 2.4 | 4.29 | 2.56 | 4.77 | 1.99 | 0.86 | 2.91 | 4.83 | 0.912 | 4.54 | 0.607 | 4.19
CATACAGGGTCAGCTAGGCCAGAGAAGGGACGGC | 4.68 | 2.97 | -0.0685 | 2.27 | 0.339 | 4.4 | 3.38 | 3.06 | 0.62 | 1.82 | 1.21 | 2.58 | 0.932 | -0.117 | 1.9 | 2.24 | 0.0894 | 3.29 | 0.36 | 4.16
ACTATTAGTTGACTTAGGGCAAGCGATACGACGC | 0.286 | 0.302 | 0.111 | 0.0469 | 0.509 | 0.124 | 0.824 | 0.206 | 0.267 | 0.144 | 0.209 | 0.768 | 0.636 | 1.04 | 0.596 | 0.255 | 0.294 | 0.775 | 0.794 | 0.892
ATATGTAGGTTATCGGGTCTTTCAGTTTGCGCAT | 0.832 | 1.52 | 1.05 | 1.64 | 1.21 | 3.2 | 5.24 | 4.68 | 2.04 | 3.97 | 7.73 | 6.72 | 2.3 | 2.32 | 2.02 | 1.2 | 1.43 | 1.07 | 1.78 | 1.3
ATATGTAGCTTATCGGGTCATTCAGTTTGCGCAT | 2.02 | 2.21 | 1.13 | 2.2 | 1.08 | 2.5 | 0.837 | 0.994 | 0.318 | 0.857 | 1.01 | 1.81 | 1.36 | 1.64 | 1.05 | 3.2 | 8.3 | 2.8 | 0.765 | 1.72
TCTTGGAGATCAAGCAGGTTAAGAAAGCCTGAGT | 0.463 | 0.405 | -0.249 | 0.297 | -0.658 | 1.09 | -0.253 | 1.39 | 2.35 | 1.84 | 1.33 | -0.158 | -0.0417 | -0.978 | -0.522 | 0.538 | 0.0928 | 0.684 | -0.244 | 0.272
AATACAGGGTCATCGTAGGGCAGAGTACGCACAG | 7.54 | 6.88 | 2.95 | 5.07 | 1.16 | 5.83 | 6.94 | 6.07 | 2.84 | 4.96 | 3.16 | 4.29 | 1.4 | 0.756 | 3.57 | 5.4 | 0.861 | 5.26 | 0.97 | 4.7
ACAGACAGGTGAGTGAAGGTAACTTAGCTGGACG | 0.0414 | 0.0601 | -0.497 | -0.508 | -0.62 | -0.0817 | 0.693 | -0.15 | -0.0448 | -0.0872 | 0.507 | 0.549 | -0.0823 | -0.397 | 0.206 | -0.213 | -0.19 | 0.132 | -0.0854 | 0.486
ATATCTAGGTAACAAGTTCAGTGAAAGAGAGGAC | 0.903 | 1.07 | 0.574 | 0.857 | 0.917 | 3.32 | 5.22 | 4.43 | 2.41 | 4.16 | 6.96 | 6.85 | 2.71 | 2.4 | 1.51 | 1.64 | 1.49 | 0.979 | 1.72 | 1.58
CCTTAAGGGTCAAGGTTATAGCACGGGTGGTACG | 7.56 | 5.38 | 1.06 | 4.67 | 0.683 | 5.86 | 5.81 | 5.97 | 2.96 | 4.78 | 2.34 | 3.94 | 0.0433 | 0.353 | 2.23 | 4.37 | 0.453 | 5.62 | 1.31 | 5.4
CCTACTGGGCCACGAAAAGTCATTGATTCAGTGA | -0.198 | -0.0823 | -0.286 | -0.375 | -0.772 | 0.98 | 1.63 | 1.67 | 0.153 | 0.689 | 5.95 | 5.51 | -0.0211 | -0.417 | 0.0392 | -0.419 | -0.579 | -0.211 | -0.346 | 0.629
AATACAGGGTCCCTAGGCCAGAGTAGGTACGAAT | -0.341 | -0.334 | -0.145 | -0.634 | -0.575 | -0.299 | 0.603 | 0.00679 | 0.133 | 0.0597 | -0.243 | 0.245 | -0.698 | -1.31 | -0.659 | -0.49 | -0.525 | -0.409 | 0.104 | 0.138
